In PubChem BioAssay (Tox21):
Records with an inconclusive call do not appear. Values without a mark were called inactive. Active and inactive are the calls of the source. Calls come from the whole dose curve; as a rule, active = well fitted activation curve with a large enough effect in the repeat runs; inconclusive = weak or mixed curves; inactive = flat fitted curve, though single readings scatter.

Experiment: A CellTox Green Cytotoxicity Assay to monitor cytotoxicity in HEK293 cells - 32 hour (AID 1224881); note: nearly all actives have a fitted effect of over 40% in size
Conditions: CellTox Green fluorescence; series mostly up to 76.8 µM; cytotoxicity increase: at the top concentration
Excerpt: National Center for Advancing Translational Sciences [NCATS]
NIH Chemical Genomics Center [NCGC]
U.S. Environmental Protection Agency [EPA]
National Institutes of Environmental Health Sciences [NIEHS]
National Toxicology Program [NTP]
Cell-based models are critical for drug discovery. Determining the natural cytotoxic effects resulting from test compounds is an essential research activity. A CellTox Green Cytotoxicity Assay to monitor cytotoxicity in real time of continues cell culture during 40 hours of the compound treatment was used to screen Tox21 10K library compounds in Hek293 cells. CellTox Green Cytotoxicity Assay is a nonlytic, homogeneous, biofluorescent method to measure cytotoxicity in cell culture after experimental manipulation. The assay system uses a proprietary asymmetric cyanine dye that is excluded from viable cells but preferentially stains the dead cell's DNA. […] Viable cells produce no appreciable increases in fluorescence. Therefore, the fluorescence signal produced by the binding interaction with dead cell DNA is proportional to cytotoxicity.
The mixture of Hek293 cell suspension and reagents were dispensed at 600cells/6 ul/well in 1536-well tissue culture treated black solid bottom plates using a Multidrop dispenser. After the assay plates were incubated at a 37 C/5% CO2 incubator for 5 hours, 23 nL of compounds dissolved in DMSO, positive and negative controls was transferred to the assay plate by a pintool work station. The plates were incubated at 37 C for 40 hours. The fluorescence intensity were measured at 0h, 8h, 16h, 24h, 32h and 40h time points using ViewLux plate reader during compound treatment.
% is set by controls: 0 for no effect and ±100 for the full control effect; potency is the fitted concentration of half-maximal effect.

Compound | cytotoxicity increase | Potency
O=C(O)CN(CCCN(CC(=O)O)CC(=O)O)CC(=O)O | 1.94% [at 15.8 µM] | 
O=C(O)C[C@H](O)C[C@H](O)/C=C/c1c(C2CC2)nc2ccccc2c1-c1ccc(F)cc1 | -0.515% [at 15.8 µM] | 
Nc1c(Br)cc([N+](=O)[O-])cc1Br | -3.94% | 
Cn1ccnc1 | -26% | 
CC1=CC[C@@H](C(C)(C)O)CC1 | -9.5% | 
Brc1cc(Br)cc(Br)c1 | 12.8% | 
Clc1cccc(Cl)n1 | -3.48% | 
CCSCC | -15.4% | 
C=CC(=O)OCC(Br)CBr (stereo not given) | 24.3% | 
CC(=O)[C@]1(O)Cc2c(O)c3c(c(O)c2[C@@H](O[C@H]2C[C@H](N)[C@H](O)[C@H](C)O2)C1)C(=O)c1ccccc1C3=O | 11.2% [at 35.3 µM] | 
CCOC=C(C(=O)OCC)C(=O)OCC | -0.0819% | 
O=C(CCCCCCCCc1cccnc1)N1CCC(C=C(c2ccccc2)c2ccccc2)CC1 | 21% | 
NCc1cccc(C2CCN(C(=O)c3ccc(C#Cc4ccccc4F)o3)CC2)c1 |  | 49 µM (active)
Oc1ccc2c(c1)CCC2 | -1.28% | 
CC/C=C(\C)C=O | -15.9% | 
O[Si](c1ccccc1)(c1ccccc1)c1ccccc1 | 0.578% | 
Oc1ccc(Cl)cc1C1CCCC1 |  | 49 µM (active)
Cc1cc(C)c(O)c(C(C)(C)C)c1 |  | 27.5 µM (active)
CCC(=O)OC/C=C(\C)CCC=C(C)C | -0.372% | 
Cc1ccc2nc(-c3ccc(N)cc3)sc2c1S(=O)(=O)O | -6.16% [at 35.3 µM] | 

Compound | cytotoxicity increase | Potency
O=C1OC(=O)c2cc(-c3ccc4c(c3)C(=O)OC4=O)ccc21 | 3.45% | 
CCOC(=O)[C@H](O)[C@@H](O)C(=O)OCC | -2.88% | 
CN1CCN(CCCN2c3ccccc3Sc3ccc(C(F)(F)F)cc32)CC1 |  | 23.9 µM (active)
CC(=O)CC(N)=O | -15.7% | 
Cc1ccc(N=Nc2c(O)ccc3ccccc23)c(C)c1 | -9.14% [at 35.3 µM] | 
CCN(CC)c1ccc(N=Nc2ccccc2)cc1 | -21% | 
CN(C)CCOc1ccc(/C(=C(/CCCl)c2ccccc2)c2ccccc2)cc1 |  | 40.9 µM (active)
CCc1c(C)cc(N)c(CC)c1N | 1.47% | 
[Cl][Sc]([Cl])[Cl] | -3.77% | 
Cc1cccc2c1ccc1ccccc12 | 11.7% | 
COCCC(=O)OC | -0.469% | 
c1ccc2occc2c1 | -14.3% | 
CCCCCCCCCCCC(=O)Cl | 1.09% | 
C/C(=C\c1ccc(C(=O)O)cc1)c1ccc2c(c1)C(C)(C)CCC2(C)C | -0.337% [at 35.3 µM] | 
Nc1ccc2c(S(=O)(=O)O)cccc2c1S(=O)(=O)O | 0% [at 35.3 µM] | 
CC1(C)[C@H]2CC[C@]1(C)C(=O)C2 | -2.24% | 
NC(=O)C1CO1 (stereo not given) | -3.55% | 
[Cl][Eu]([Cl])[Cl] | -1.19% | 
S=C1NC=NC2N=CNC12 (stereo not given) | 5.58% | 
CCC(O)CO (stereo not given) | -5.3% | 
